Experimental findings from PubChem BioAssay are described below.

One assay concerns the target Albumin (Bos taurus) (UniProt P02769). Briefly: compounds binding labelled BSA control protein – biochemical, small-molecule microarray, Alexa647 label, 635/667 nm fluorescence, artefact control for SMM control protein annotation, profiling panel (AID 1118).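 Note: score merges 667 nm emission intensity and signal-to-noise per printed compound spot.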 The settings on record: BSA-A647 binding, fluorescence 635 nm, higher = more signal.
Assay [1] can be described thus: probe aXIP binding to arrayed compounds – biochemical, NeuroSMM set, 635/667 nm fluorescence, primary screen (AID 1119).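 Note: probe is the protein aXip251-270 applied at 1 µg/mL to compound-printed slides; binding of probe to printed compounds measured as 667 nm fluorescence plus signal to noise.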 The settings on record: small-molecule microarray, higher = more signal, called active from +8 up or from −8 down.
A short description of assay [2]: probe aNOTCH3 binding on compound microarray – biochemical, small-molecule microarray, 635/667 nm fluorescence, primary screen (AID 1120).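 Note: probe is a biotin-tagged antibody raised against NOTCH3 rather than NOTCH3 protein; score merges spot fluorescence near 667 nm with spot signal to noise.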 The following applies: higher = more signal.
Assay [3] can be described thus: probe aNOTCH2 binding on compound microarray – biochemical, small-molecule microarray, 635/667 nm fluorescence, primary screen (AID 1121).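 Note: score merges feature fluorescence read at 667 nm with its signal to noise.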 The following applies: higher = more signal.
For assay [4], the target named is Carbonic anhydrase 2 (Homo sapiens) (UniProt P00918). In words: compounds binding carbonic anhydrase 2 – biochemical, small-molecule microarray, Alexa647-labelled CAII, profiling panel (AID 1122). The following applies: CAII-A647 binding fluorescence, higher = more signal.
The nature of assay [5]: COS7 lysate on small-molecule microarray, probe aHis, 635 nm (AID 1123).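 Note: z-score combines 667nm fluorescence intensity with signal-to-noise per printed compound spot.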 The following applies: COS7 cell lysate, fluorescence, higher = more signal.
The nature of assay [6]: probe aLAP1 signal on lysate-treated microarray – cell lysate, small-molecule microarray, COS7 lysate, primary screen (AID 1124).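 Note: lysate comes from COS7 cells expressing LAP1 and is applied at 0.3 µg/mL; score merges spot fluorescence near 667 nm with signal-to-noise over triplicate slides.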 The following applies: probe aLAP1, fluorescence, higher = more signal.
For a further assay, the system named is Sam68 (KHDRBS1). Briefly: compounds binding KHDRBS1 protein – biochemical, small-molecule microarray, 635 nm fluorescence, primary screen (AID 1125).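 Note: score merges 667 nm channel intensity with signal to noise over triplicate slides.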 The settings on record: higher = more signal.
Assay [7] relates to Chordin-like protein 2 (CHRDL2). In words: compounds binding chordin-like 2 – biochemical, small-molecule microarray, 635 nm fluorescence, primary screen (AID 1126).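 Note: printed compound slides probed with Chrdl2 protein at 4 µg/mL for 1 h at 4 C; score merges 667 nm emission intensity with signal to noise over three replicate slides.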 The following applies: fluorescence 635 nm, higher = more signal.
The target in assay [8] is Concanavalin-A (Canavalia ensiformis) (UniProt P02866). Briefly: compounds binding concanavalin A lectin – biochemical, small-molecule microarray, Alexa647 label, 635 nm, artefact control for SMM control protein annotation, primary screen (AID 1127).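 Note: z combines 667 nm emission intensity with signal-to-noise across three replicate slides.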 The settings on record: ConA-A647 binding fluorescence, higher = more signal.

Calls of active or inactive are those of the source.

Albumin (Bos taurus), sequence (P02769 whole entry, looked up): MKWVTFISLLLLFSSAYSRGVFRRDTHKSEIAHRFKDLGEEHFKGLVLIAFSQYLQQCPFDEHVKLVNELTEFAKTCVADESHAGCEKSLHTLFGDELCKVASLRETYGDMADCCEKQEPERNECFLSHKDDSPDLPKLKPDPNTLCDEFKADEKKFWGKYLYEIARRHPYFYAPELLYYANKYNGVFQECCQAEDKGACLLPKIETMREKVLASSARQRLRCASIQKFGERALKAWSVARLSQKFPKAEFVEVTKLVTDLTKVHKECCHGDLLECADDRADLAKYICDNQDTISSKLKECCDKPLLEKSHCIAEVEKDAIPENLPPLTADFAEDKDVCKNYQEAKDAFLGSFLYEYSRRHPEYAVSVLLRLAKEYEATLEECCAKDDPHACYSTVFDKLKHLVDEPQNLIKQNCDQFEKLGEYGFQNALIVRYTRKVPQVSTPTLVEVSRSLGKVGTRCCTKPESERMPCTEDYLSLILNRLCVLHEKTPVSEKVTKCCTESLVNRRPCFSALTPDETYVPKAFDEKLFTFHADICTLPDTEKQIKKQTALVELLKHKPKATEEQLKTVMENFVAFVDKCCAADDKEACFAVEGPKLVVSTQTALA
Concanavalin-A (Canavalia ensiformis), sequence (P02866 whole entry, looked up): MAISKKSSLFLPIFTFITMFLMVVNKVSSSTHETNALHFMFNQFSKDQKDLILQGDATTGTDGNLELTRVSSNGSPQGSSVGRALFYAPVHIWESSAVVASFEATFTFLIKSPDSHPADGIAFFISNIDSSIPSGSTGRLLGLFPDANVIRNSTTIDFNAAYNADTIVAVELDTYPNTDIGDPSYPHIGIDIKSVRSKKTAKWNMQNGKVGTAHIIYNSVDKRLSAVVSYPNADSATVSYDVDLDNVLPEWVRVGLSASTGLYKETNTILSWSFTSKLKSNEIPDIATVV

For `COCCOC(=O)N1C(=O)[C@@]2(c3cc(C#CC4=CCCCC4)ccc31)[C@H](C(=O)N1CCc3cc(OC)c(OC)cc3C1)[C@H]1C(=O)O[C@H](c3ccccc3)[C@H](c3ccccc3)N1[C@@H]2c1ccc(OCCO)cc1`, the composite z-score in the assay with Albumin (Bos taurus) was 0.448; in assay [2], 0.0836; in assay [3], -0.152; in assay [4] it was 0.194; in [5], 1; in [6], 0.378. For the same molecule, the results for the composite z-score (in the assay with Sam68 (KHDRBS1); in [7]; in [8]) were 1.29, 0.69 and 1.14, respectively. Further, the composite Z-score in [1] was 0.238 (inactive).
As for `COc1cc(OC)c(C(O)C2C=CC3C(=O)NC(=O)C3N2Nc2ccc(Cl)cc2Cl)cc1Br` (stereo not given), the composite z-score came out at 1 in the assay with Albumin (Bos taurus); 0.282 in assay [2]; 0.321 in assay [3]; 0.615 in [4]; 2.99 in [5]; 0.474 in assay [6]. The composite z-score is 1.22 in the assay on Sam68 (KHDRBS1), -1.09 in [7] and 0.468 in assay [8]. For the same molecule, the composite Z-score in assay [1] was 2.76 (inactive).
In the case of `CCOC(=O)C1=CCC(c2ccccc2)N(S(=O)(=O)CC[Si](C)(C)C)C1` (stereo not given), the composite z-score is -0.149 with Albumin (Bos taurus); -0.392 in assay [2]; -0.188 in assay [3]; -0.35 in [4]; -0.177 in assay [5]; -0.0394 in assay [6]. Further, the composite z-score with Sam68 (KHDRBS1) is -0.717; in assay [7], 0.165; in assay [8], -0.0238. In addition, the composite Z-score in assay [1] was 0.0503 (inactive).
With `CN1C(=O)C2C=CC(C(O)c3ccc(I)cc3)N(N3CCCCC3)C2C1=O` (stereo not given), the composite z-score in the assay with Albumin (Bos taurus) worked out at 0.999; in assay [2] it was 0.748; in assay [3] it was 0.0196; in assay [4], 0.608; in [5], 2.85; in assay [6] it was 0.879. Also, the composite z-score is 1.32 in the assay on Sam68 (KHDRBS1), -0.119 in [7] and 1.15 in assay [8]. Moreover, the composite Z-score in [1] is 0.891 (inactive).
`COCCCNC(=O)[C@@]1(Cc2ccccc2N=[N+]=[N-])N=C(c2ccc(OCCCO)cc2)O[C@H]1c1ccccc1N=[N+]=[N-]`: the composite z-score is 0.964 with Albumin (Bos taurus); 0.386 in assay [2]; 0.149 in [3]; 0.58 in assay [4]; 2.76 in [5]; 0.889 in assay [6]. In addition, the figures for the composite z-score (with Sam68 (KHDRBS1); in assay [7]; in [8]) were 1.29, -0.0927 and 1.1, respectively. In assay [1], the composite Z-score is 0.328 (inactive).
Consider `C=CC[C@@]1(C(N)=O)N=C(c2ccc(OCCCO)cc2)O[C@@H]1c1ccccc1CN=[N+]=[N-]`, for which the composite z-score with Albumin (Bos taurus) is 0.85; in [2], 0.185; in assay [3], -0.0712; in assay [4], 0.875; in assay [5], 3.25; in assay [6] it was 1.13. For the same molecule, the composite z-score with Sam68 (KHDRBS1) is 1.3; in assay [7], -0.41; in assay [8] it was 1. In addition, the composite Z-score in [1] is -0.631 (inactive).
Take `CN1C(=O)C2C=CC(C(O)c3ccc(-c4ccccc4)s3)N(N(c3ccccc3)c3ccccc3)C2C1=O` (stereo not given): the composite z-score in the assay with Albumin (Bos taurus) is 0.828; in assay [2], -0.0865; in assay [3], -0.134; in assay [4], 0.365; in assay [5], 1.69; in [6], -0.149. For the same molecule, the composite z-score in the assay with Sam68 (KHDRBS1) is 0.749; in assay [7] it was 0.414; in assay [8] it was 1.08. Moreover, the composite Z-score in assay [1] is 0.81 (inactive).
Take `CN1C(=O)C2C=CC(C(O)C3=C[C@H]4C[C@@H](C3)C4(C)C)N(Nc3ccccc3)C2C1=O` (stereo not given in full): the composite z-score with Albumin (Bos taurus) was 0.566; in assay [2], 0.169; in assay [3], -0.0712; in assay [4], 0.645; in [5] it was 1.75; in assay [6] it was -0.678. Moreover, the composite z-score turned out to be 1.31 in the assay on Sam68 (KHDRBS1), 0.307 in assay [7] and 0.782 in [8]. The composite Z-score in assay [1] is -0.636 (inactive).
`O=C(NCc1ccccc1)[C@@]1(Cc2ccccc2)N=C(c2ccc(OCCCO)cc2)O[C@H]1c1ccccc1`: the composite z-score with Albumin (Bos taurus) came out at 0.974; in assay [2], 0.261; in assay [3] it was 0.349; in [4] it was 0.617; in [5], 2.41; in assay [6], 1.4. The composite z-score in the assay with Sam68 (KHDRBS1) was 1.31; in assay [7] it was -1.46; in assay [8], 1.15. For the same molecule, the composite Z-score in [1] was 0.1 (inactive).
Regarding `CC(C)(C)OC(=O)CC[C@@]1(C(N)=O)N=C(c2ccc(OCCCO)cc2)O[C@@H]1c1ccccc1`, the composite z-score amounted to 0.604 in the assay with Albumin (Bos taurus); 0.3 in assay [2]; 0.011 in assay [3]; 0.758 in assay [4]; 2.99 in assay [5]; 0.26 in assay [6]. Also, the figures for the composite z-score (with Sam68 (KHDRBS1); in assay [7]; in [8]) were 1.3, -0.796 and 0.722, respectively. Also, in assay [1], the composite Z-score is -0.327 (inactive).
As to `COc1ccc(C(=O)Nc2ccc(CN3C(=O)[C@@]4(O[C@@H](CCn5cc([C@H](O)c6ccccc6)nn5)[C@H]([Si](C)(C)c5ccc(OC)cc5)[C@H]4C)c4ccccc43)cc2)cc1`, the composite z-score with Albumin (Bos taurus) is 0.0961; in assay [2] it was -0.0377; in assay [3], -0.124; in assay [4], 0.563; in [5], 1.39; in assay [6] it was 0.0085. In addition, the composite z-score in the assay with Sam68 (KHDRBS1) was 0.876; in [7], -0.238; in assay [8], 0.399. The composite Z-score in [1] was 0.611 (inactive).
Consider `CCCCC(O)C1C=CC2C(=O)N(c3ccccc3)C(=O)C2N1Nc1ccccc1F` (stereo not given), for which the composite z-score with Albumin (Bos taurus) was 0.8; in assay [2], 0.378; in assay [3] it was 0.387; in assay [4], 0.747; in assay [5], 2.54; in assay [6], 0.439. Besides, the composite z-score in the assay on Sam68 (KHDRBS1) was determined as 1.12; in [7] it was 0.0354; in assay [8], 1.13. Also, the composite Z-score in assay [1] is 1.54 (inactive).
Consider `O=C1OCC=C[C@H]2OC34C=CCN(c5ccc6ccccc6c5)C(=O)[C@H]3N(CCCCCCO)C(=O)[C@@H]4[C@@H]12` (stereo not given in full), for which the composite z-score was 0.39 with Albumin (Bos taurus); -0.241 in assay [2]; -0.0472 in assay [3]; 0.837 in assay [4]; 0.818 in assay [5]; 0.941 in assay [6]. Also, the composite z-score is -1.42 in the assay on Sam68 (KHDRBS1), -0.677 in [7] and -0.486 in assay [8]. Further, in assay [1], the composite Z-score is 0.164 (inactive).
